This is a sample that favours compounds with a hit; in the whole collection about 8% have one here.
HCV inhibitor – HCV inhibition. Huh7.5.1 HCVcc-Cre infection, luciferase reporter, 44 h. Potency, µM (highest dose often 41.8 µM), usual class: inhibitors. actives 3.4% (n = 340,000); active = well fitted inhibition curve with a large enough effect; inconclusive = small, poorly fitted or top-dose-only effect, or another doubt; inactive = no such curve, though single readings can be large or run the other way
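Infectious HCVcc-Cre (~0.5 moi) was added to cells just after compound, with cells seeded 4 h earlier at 1,000 per well. Luciferase activity after 44 h culture reported infection; substrate was incubated 15 min at room temperature before reading.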
HCMV antiviral – human cytomegalovirus inhibition | HFF cells, HCMV-luciferase reporter, 72 h; hits give low values | activity change, negative = inhibition, % at 57.5 µM | actives 4.5% (n = 410,000) | AID 1259415; in the data active = activity change below about -60%; inconclusive = no clear call, values can overlap the other calls; inactive = above about -39%
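Steps: HFFs plated, 16 h 37C; compounds added; HCMV-luciferase added to MOI 1 PFU/cell; 72 h 37C; OneGlo reagent, 5 min room temperature; luminescence read, normalized to controls.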
Lassa entry inh – blocks Lassa virus binding to or entry into cells; actives 1.2% (n = 300,000); Lassa virus pseudotype entry inhibition, cell reporter; AID 540256; Potency, µM (highest dose often 37.9 µM), actives largely listed as inhibitors; calls by dose curve; tested in HEK293 cells; note: nearly all actives have a fitted effect of over 50% in size
FMDV antiviral – blocks foot and mouth disease virus | actives 1.2% (n = 410,000) | FMDV antiviral cell-based qHTS | Potency, µM (series often up to 57.9 µM), usual class: inhibitors; calls by dose curve; tested in HEK293T cells; note: read-out not given here; nearly all actives have a fitted effect of over 45% in size
SARS PLpro yeast – SARS-CoV PLP inhibition in yeast. S. cerevisiae expressing SARS-CoV PLpro, growth rescue. Potency, µM (titrated, usually from 32.9 µM), most hits filed as activators. AID 485353. actives 0.19% (n = 330,000); calls by dose curve; note: nearly all actives have a fitted effect of over 55% in size
MARV entry inh – inhibitors of Marburg virus binding or cell entry | Marburg virus pseudotyped entry inhibition, cell reporter | Potency, µM (titrated, usually from 37.8 µM), hits mostly inhibitors | actives 1.8% (n = 300,000); calls by dose curve; tested in HEK293 cells
Hits are given with their value; . = inactive; ? = inconclusive; / = no result given; ! = not active in a repeat.

SMILES	HCV inhibitor	HCMV antiviral	Lassa entry inh	FMDV antiviral	SARS PLpro yeast	MARV entry inh
O=[N+]([O-])c1ccc(O)c2cccnc12	?	.	.	.	.	.
C[C@H](CO)N1C[C@H](C)[C@H](CN(C)C(=O)Nc2ccc3c(c2)OCO3)OCc2cnnn2CCCC1=O	/	.	/	/	/	/
Cc1nn(C)cc1CN1CCOc2ccc(CN3CCC(Oc4cccnc4)CC3)cc2C1	/	/	/	.	/	/
O=C(Nc1ccc(Cl)cn1)C1CCN(c2ncnc3c2nc2n3CCCCC2)CC1	10µM	-86.3	.	?	.	3.55µM
CCCCNC(=O)c1ccc2c(SCC(=O)O)c3c(nc2c1)CCCC3	.	.	.	.	.	.
COc1ccc(-n2nnc3c(=O)n(CC(=O)NCC4CCCO4)cnc32)cc1 (stereo not drawn)	.	-102	.	.	.	.
CCCS(=O)(=O)Nc1cc(-c2cn3cccc(C)c3n2)ccc1C	/	.	.	.	/	.
CCN(C(=O)Cn1c(=O)oc2cc(S(=O)(=O)N3CCCCCC3)ccc21)c1cccc(C)c1	/	.	.	.	/	.
CC(C)Cc1nc(N2CCN(C(=O)c3ccco3)CC2)c(C#N)c2c1CCCC2	10µM	.	/	?	.	/
O=C(N/N=C/c1cccc([N+](=O)[O-])c1)c1cccc(Br)c1	.	.	.	.	.	.
CCOC(=O)c1c(C)n(-c2ccc(C)cc2)c2ccc(OCC(O)CNCCCO)cc12 (stereo not drawn)	?	-75.3	?	.	.	?
Cc1cccc(N2CCN(C(=O)c3ccc(N4CCCC4=O)cc3)CC2C)c1 (stereo not drawn)	?	.	?	31.6µM	.	?
O=C(Cn1nc(-c2ccccc2)c2ccccc2c1=O)Nc1ccccn1	.	-61	?	.	.	?
Cc1ccc(CSc2ncc(Cl)c(C(=O)Oc3ccc(F)cc3)n2)cc1	/	.	.	.	/	?
Cc1ccc(C(=O)N/N=C/c2cc(C)n(-c3ccc(Br)cc3)c2C)cc1[N+](=O)[O-]	20µM	.	.	.	.	?
O=C1CC2(CCN(C(=O)c3cccc(Cl)c3)CC2)Oc2ccccc21	.	-98.9	.	?	/	.
CC(C)(C)C(=O)OCc1cc(=O)n2nc(C3CC3)sc2n1	/	.	.	.	/	/
COCc1ccc(C(=O)N2CCCC(CCC(=O)NCc3ccccc3F)C2)o1 (stereo not drawn)	.	.	.	.	.	5.6µM
COc1ccc(NC(=O)c2ccc(C)cc2)cc1	.	.	/	.	.	/
COc1ccc(CCNC(=O)CN2C(=O)COc3ccc(S(=O)(=O)N4CCCC4)cc32)c(OC)c1	?	-63!	.	.	.	?
O=C(c1cccc(S(=O)(=O)N2CCc3ccccc3C2)c1)N1CCN(c2ccc(O)cc2)CC1	?	-65	?	.	?	.
COc1ccc(NC(=O)c2cc3ccc(O)cc3o/c2=N\O)cc1	22.4µM	.	?	?	.	?
Cc1ccc(O)c(NC(=O)c2cc(-c3cccs3)on2)c1	.	?	.	.	.	8.9µM
Cc1ccc(NC(NC(=O)c2cccnc2)C(Cl)(Cl)Cl)cc1 (stereo not drawn)	.	.	.	?	.	15.8µM
CCN1c2ccccc2N(C)C1(C)c1ccccc1 (stereo not drawn)	.	/	?	?	.	?
SMILES	HCV inhibitor	HCMV antiviral	Lassa entry inh	FMDV antiviral	SARS PLpro yeast	MARV entry inh
CCCOc1ccc(C(=O)NNC(=S)NC(=O)c2ccco2)cc1	.	.	?	?	.	?
CCOc1ccccc1-n1nnc(-c2nsc(NC(=O)c3ccc(C)cc3)n2)c1C	/	-74.5	.	?	/	/
O=C(c1ccc(S(=O)(=O)N2CCCC2)cc1)N(c1ccccc1)C1C=CS(=O)(=O)C1 (stereo not drawn)	.	.	.	.	.	.
Cc1cc(C)nc(SCc2nnc(SCC(=O)Nc3nccs3)n2C)n1	.	.	.	.	.	?
CCOC(=O)c1[nH]c(C)c(C(=O)OC)c1C	.	.	?	.	.	?
Cc1cc2oc(=O)cc(CN3CCCCC3)c2cc1C	.	.	/	.	.	/
O=C(CSc1nc2ccccc2c(=O)n1CCCN1CCOCC1)Nc1cccc(S(=O)(=O)N2CCCCCC2)c1	13µM	?	?	.	.	?
COc1cc(NC(=O)C2=CC(c3ccc(F)cc3)=NS(=O)(=O)N2C)cc(OC)c1OC	/	.	.	.	/	.
CN(C)CC(C(=O)c1ccccc1)c1ccccc1 (stereo not drawn)	?	?	8.9µM	18µM	.	6.3µM
Cc1ccc(S(=O)(=O)N2CCC(=O)N(CCOC(=O)Nc3cccc(Cl)c3)CC2)cc1	?	-64.3	.	.	.	.
COC(=O)c1cccc(Nc2nc(-c3cccnc3)nc3ccccc23)c1	7.08µM	.	.	?	.	?
CC(=O)Nc1ccc(SCc2ncc(-c3ccccc3)o2)cc1	.	.	.	.	.	?
C=CC[C@@H]1C=CC(ON=C(C)CCC(=O)OC[C@H]2O[C@H](C#Cc3ccccc3)C=C[C@H]2Oc2ccc(C)cc2)[C@H](CO)O1 (stereo partly drawn)	/	/	/	/	/	.
COCCOC(=O)C1=C(C)N(c2ccccc2)C(=O)NC1c1cccc([N+](=O)[O-])c1 (stereo not drawn)	.	.	.	.	.	.
COCCCNc1ncnc2ccc(C)cc12	?	-62.6	.	.	.	.
Cc1ccc2c(=O)cc(C(=O)Nc3ccc(S(=O)(=O)N(C)Cc4ccccc4)cc3)oc2c1C	/	.	.	.	/	.
Cc1cc(C(=O)N/N=C/c2ccc([N+](=O)[O-])s2)n[nH]1	10µM	-91	?	.	.	?
Cc1cccc(NS(=O)(=O)c2cc(C(=O)OCC(=O)Nc3cc(C)on3)ccc2C)c1	.	.	?	.	.	?
Cc1ccc(-c2cn3c(n2)sc2cc(C(=O)NCCC4=CCCCC4)ccc23)c(C)c1	/	/	.	.	/	/
COC(=O)c1ccccc1NC(=O)Cn1c(=O)n(CCCC(=O)NCc2ccccc2OC)c(=O)c2ccccc21	/	.	.	.	/	.
CC(NC(=O)c1ccc(CSc2nc3ccncc3n2Cc2ccc(F)cc2)cc1)c1ccccc1 (stereo not drawn)	/	.	.	.	/	?
CC(=O)c1cccc(NC(=O)CSc2nc(=O)n(Cc3ccco3)c3c2CCC3)c1	/	.	?	.	/	/
COC(C/C=C/C(=O)COCc1ccccc1)OC	.	.	/	.	.	/
CC1CC2(C)Oc3ccccc3CC2C(C)C1CNCCCN(C)C (stereo not drawn)	?	-99	?	?	.	?
CSc1nc2ccc3nc(NC(=O)C4COc5ccccc5O4)sc3c2s1 (stereo not drawn)	.	-78	/	.	.	/
SMILES	HCV inhibitor	HCMV antiviral	Lassa entry inh	FMDV antiviral	SARS PLpro yeast	MARV entry inh
Cc1cccc(C)c1NC(=O)c1nc(SC(C)C)ncc1Cl	/	.	.	.	/	?
COC(=O)c1ccc(-n2c(C)cc(C(=O)COC(=O)C3=COCCO3)c2C)cc1	.	-66	.	.	.	.
COc1ccccc1Cn1c(C)c(C(=O)NCc2cccc(C)c2)sc1=O	/	-61	/	.	/	/
Cc1cccc(Nc2nc(-c3sc(C)nc3C)cs2)c1	2.82µM	.	?	?	.	?
CCCCN(CC)C(=S)Nc1ccc2nc(N3CCN(C)CC3)cc(C)c2c1	?	-72.2	/	.	.	/
Cc1cccc(-c2cc3nc(C)cc(C)n3n2)c1	10µM	.	?	.	.	?
